Records with an inconclusive call do not appear. Active and inactive are the calls of the source. Calls follow the shape of the dose curve; as a rule, active = well fitted curve in the direction sought with a large enough effect in the repeat runs; inconclusive = weak or mixed curves; inactive = no such curve, though single readings can be large; an effect the other way counts as inactive or inconclusive.
What was measured:
[1] = A CellTox Green Cytotoxicity Assay to monitor cytotoxicity in HEK293 cells - 0 hour (AID 1224869); also: nearly all actives have a fitted effect of over 50% in size
Procedure, shortened: (§1)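 HEK293 cells, 600/well, were preincubated 5 hours and then exposed to compounds at 37 C for up to 40 hours. A cell-impermeant cyanine dye staining dead-cell DNA was read by fluorescence at 0, 8, 16, 24, 32 and 40 h time points.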

[2] = qHTS RealTime-Glo MT Cell Viability Assay in HepG2 cells - 40 hour (AID 1224870); also: nearly all actives have a fitted effect of over 50% in size
Procedure, shortened: (§2)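 HepG2 cells (600/well) mixed with RealTime-Glo MT reagent, settled 5 h at 37 C/5% CO2 before compound addition. Nonlytic NanoLuc luminescence from viable-cell prosubstrate reduction read repeatedly during 40 h treatment at 37 C.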

[3] = A CellTox Green Cytotoxicity Assay to monitor cytotoxicity in HEK293 cells - 40 hour (AID 1224871); also: nearly all actives have a fitted effect of over 45% in size
Procedure, shortened: as §1

[4] = qHTS RealTime-Glo MT Cell Viability Assay in HEK293 cells - 16 hour (AID 1224872); also: top concentration of the series differs between compounds; nearly all actives have a fitted effect of over 50% in size
Procedure, shortened: (§3)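 Luminescence generated by NanoLuc from substrate produced by living HEK293 cells served as the viability signal. Each value reflects the reading at its stated time point during continuous 40 h compound exposure at 37 C.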

[5] = qHTS RealTime-Glo MT Cell Viability Assay in HepG2 cells - 8 hour (AID 1224873); also: nearly all actives have a fitted effect of over 55% in size
Procedure, shortened: as §2

[6] = A CellTox Green Cytotoxicity Assay to monitor cytotoxicity in HEK293 cells - 24 hour (AID 1224875); also: series mostly up to about 77 µM; nearly all actives have a fitted effect of over 45% in size
Procedure, shortened: as §1

[7] = A CellTox Green Cytotoxicity Assay to monitor cytotoxicity in HepG2 cells - 16 hour (AID 1224876); also: nearly all actives have a fitted effect of over 45% in size
Procedure, shortened: (§4)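 HepG2 cells, 600/well, preincubated 5 h with CellTox Green dye, then exposed to Tox21 compounds in DMSO at 37 C for up to 40 h. Dead-cell DNA fluorescence read at the indicated time point.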

[8] = qHTS RealTime-Glo MT Cell Viability Assay in HepG2 cells - 32 hour (AID 1224877); also: nearly all actives have a fitted effect of over 55% in size
Procedure, shortened: (§5)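 Tox21 10K library screened in qHTS format on HepG2 cells carrying RealTime-Glo reagents. Compounds were added after a 5 h preincubation, and the luminescent signal from continuous culture was measured repeatedly during 40 h treatment.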

[9] = A CellTox Green Cytotoxicity Assay to monitor cytotoxicity in HepG2 cells - 24 hour (AID 1224878); also: nearly all actives have a fitted effect of over 45% in size
Procedure, shortened: as §4

[10] = A CellTox Green Cytotoxicity Assay to monitor cytotoxicity in HepG2 cells - 40 hour (AID 1224879); also: nearly all actives have a fitted effect of over 40% in size
Procedure, shortened: as §4

[11] = qHTS RealTime-Glo MT Cell Viability Assay in HEK293 cells - 0 hour (AID 1224880)
Procedure, shortened: (§6)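 600 cells/well were plated with the nonlytic NanoLuc/prosubstrate reagent, pre-incubated 5 h, then given 23 nL of compound in DMSO. Incubation at 37 C for 40 h, with luminescence from viable-cell-reduced substrate read repeatedly from 0 h.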

[12] = A CellTox Green Cytotoxicity Assay to monitor cytotoxicity in HEK293 cells - 32 hour (AID 1224881); also: nearly all actives have a fitted effect of over 40% in size
Procedure, shortened: as §1

[13] = A CellTox Green Cytotoxicity Assay to monitor cytotoxicity in HepG2 cells - 0 hour (AID 1224882); also: nearly all actives have a fitted effect of over 35% in size
Procedure, shortened: as §4

[14] = A CellTox Green Cytotoxicity Assay to monitor cytotoxicity in HepG2 cells - 32 hour (AID 1224883); also: nearly all actives have a fitted effect of over 50% in size
Procedure, shortened: as §4

[15] = A CellTox Green Cytotoxicity Assay to monitor cytotoxicity in HEK293 cells - 8 hour (AID 1224884); also: nearly all actives have a fitted effect of over 35% in size
Procedure, shortened: as §1

[16] = qHTS RealTime-Glo MT Cell Viability Assay in HepG2 cells - 16 hour (AID 1224885); also: nearly all actives have a fitted effect of over 50% in size
Procedure, shortened: as §5

[17] = qHTS RealTime-Glo MT Cell Viability Assay in HEK293 cells - 24 hour (AID 1224886)
Procedure, shortened: as §3

[18] = qHTS RealTime-Glo MT Cell Viability Assay in HEK293 cells - 32 hour (AID 1224868)
Procedure, shortened: as §3

[19] = qHTS RealTime-Glo MT Cell Viability Assay in HEK293 cells - 40 hour (AID 1224874); settings: RealTime-Glo luminescence; max response: active compounds read low; also: nearly all actives have a fitted effect of over 50% in size
Procedure, shortened: as §6
% is scaled to controls: 0 for no effect and ±100 for the full control effect.

COC(=O)/C=C\C(=O)O
inactive: Potency [1] | outcome [2] | Potency [3] | Potency [4] | outcome [5] | Potency [6] | Potency [7] | outcome [8] | Potency [9] | Potency [10] | Potency [11] | Potency [12] | Potency [13] | Potency [14] | Potency [15] | outcome [16] | Potency [17]

CC(=O)CC(=O)Nc1ccc(C)cc1C
inactive: Potency [18] | Potency [1] | outcome [2] | Potency [3] | Potency [4] | outcome [5] | max response [19] -1.23% | Potency [6] | Potency [7] | outcome [8] | Potency [9] | Potency [10] | Potency [11] | Potency [12] | Potency [13] | Potency [14] | Potency [15] | outcome [16] | Potency [17]

COc1ccc(CCO)cc1
inactive: Potency [18] | Potency [1] | Potency [3] | Potency [4] | outcome [5] | max response [19] 21.3% | Potency [6] | Potency [7] | Potency [9] | Potency [10] | Potency [11] | Potency [12] | Potency [13] | Potency [14] | Potency [15] | outcome [16] | Potency [17]

CC(O)COC(C)(C)C (configuration not stated)
inactive: Potency [18] | Potency [1] | outcome [2] | Potency [3] | Potency [4] | outcome [5] | max response [19] 7.99% | Potency [7] | Potency [9] | Potency [10] | Potency [11] | Potency [12] | Potency [13] | Potency [14] | Potency [15] | outcome [16] | Potency [17]

Cc1cc(-c2ccccc2)nnc1NCCN1CCOCC1
inactive: Potency [18] | Potency [1] | outcome [2] | Potency [3] | outcome [5] | max response [19] -1.81% | Potency [7] | outcome [8] | Potency [9] | Potency [10] | Potency [11] | Potency [12] | Potency [13] | Potency [14] | Potency [15] | outcome [16] | Potency [17]

O=C(O)CNC(=O)CNC(=O)CNC(=O)CSC(=O)c1ccccc1
inactive: Potency [1] | outcome [2] | Potency [3] | Potency [4] | outcome [5] | max response [19] 6.64% | Potency [6] | Potency [7] | outcome [8] | Potency [9] | Potency [10] | Potency [11] | Potency [12] | Potency [13] | Potency [14] | Potency [15] | outcome [16] | Potency [17]

CO/N=C(/C(=O)N[C@@H]1C(=O)N2C(C(=O)[O-])=C(C[n+]3ccn4ncccc43)CS[C@H]12)c1nsc(N)n1
inactive: Potency [18] | Potency [1] | outcome [2] | Potency [3] | Potency [4] | outcome [5] | Potency [7] | outcome [8] | Potency [9] | Potency [10] | Potency [11] | Potency [12] | Potency [13] | Potency [14] | Potency [15] | outcome [16] | Potency [17]

N#Cc1cscn1
inactive: Potency [18] | Potency [1] | Potency [3] | outcome [5] | max response [19] 9.48% | Potency [6] | Potency [7] | outcome [8] | Potency [9] | Potency [10] | Potency [11] | Potency [12] | Potency [13] | Potency [14] | Potency [15] | outcome [16] | Potency [17]

O=Cc1cc2ccccc2o1
inactive: Potency [18] | Potency [1] | outcome [2] | Potency [3] | Potency [4] | outcome [5] | max response [19] -1.57% | Potency [6] | Potency [7] | Potency [9] | Potency [10] | Potency [11] | Potency [12] | Potency [13] | Potency [14] | Potency [15] | outcome [16] | Potency [17]

COCCc1ccccn1
inactive: Potency [18] | Potency [1] | Potency [3] | Potency [4] | outcome [5] | max response [19] -3.81% | Potency [6] | Potency [7] | outcome [8] | Potency [9] | Potency [10] | Potency [11] | Potency [12] | Potency [13] | Potency [14] | Potency [15] | outcome [16] | Potency [17]

O=C(O)CONC(=O)c1ccccc1
inactive: Potency [18] | Potency [1] | outcome [2] | Potency [3] | outcome [5] | max response [19] 1.73% | Potency [6] | Potency [7] | outcome [8] | Potency [9] | Potency [10] | Potency [11] | Potency [12] | Potency [13] | Potency [14] | Potency [15] | outcome [16] | Potency [17]

CCO[Si](CC)(OCC)OCC
inactive: Potency [18] | Potency [1] | outcome [2] | Potency [3] | outcome [5] | max response [19] -9.96% | Potency [6] | Potency [7] | outcome [8] | Potency [9] | Potency [10] | Potency [11] | Potency [12] | Potency [13] | Potency [14] | Potency [15] | outcome [16] | Potency [17]

CCC(C)C(C)=O (configuration not stated)
inactive: Potency [18] | Potency [1] | Potency [3] | Potency [4] | outcome [5] | max response [19] 0.997% | Potency [6] | Potency [7] | outcome [8] | Potency [9] | Potency [10] | Potency [11] | Potency [12] | Potency [13] | Potency [14] | Potency [15] | outcome [16] | Potency [17]

C=C(C)C1CC=C(C)C(=O)C1 (configuration not stated)
inactive: Potency [18] | Potency [1] | outcome [2] | Potency [3] | Potency [4] | outcome [5] | max response [19] 0.21% | Potency [7] | outcome [8] | Potency [9] | Potency [10] | Potency [11] | Potency [12] | Potency [13] | Potency [14] | Potency [15] | outcome [16] | Potency [17]
